Laboratory results taken from PubChem BioAssay AID1159580 (chemical genetic matrix, 2015).
Among all 5,500 compounds or so, about 2,000 (36%) were called active. Another 18% or so got no clear call; they are omitted. No stated cut-off is given here; in the data, active means normalized growth mostly below about 0.91 (no sharp cut-off); inconclusive means no clear call, values can overlap the other calls; inactive means mostly above about 0.92. Some of the results follow.

Experiment: chemical genetic growth profiling, strain panel (AID 1159580);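 further: tested at 20 µM; growth read once vehicle control cultures reached saturation at 30 °C; 1 = growth at the plate median or of vehicle wells; lower values mean less growth of the strain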
Conditions: growth OD

Measured: normalized growth

O=C1C[C@@H](c2ccc(O)cc2)Oc2cc(O)cc(O)c21
inactive: S. cerevisiae deletion strains, locus YJR075W, strain HOC1, active compounds read low 1.02 | S. cerevisiae deletion strains, locus YKL009W, strain mrt4, active compounds read low 1 | S. cerevisiae deletion strains, locus YKL068W, active compounds read low 0.998 | S. cerevisiae deletion strains, locus YKL085W, strain MDH1 (second series), active compounds read low 1 | S. cerevisiae deletion strains, locus YKL085W, strain MDH1, active compounds read low 1 | S. cerevisiae deletion strains, locus YKL160W, strain elf1, active compounds read low 0.985 | S. cerevisiae deletion strains, locus YKL190W, strain CNB1, active compounds read low 1.01 | S. cerevisiae deletion strains, locus YKR001C, strain vps1, active compounds read low 0.999 | S. cerevisiae deletion strains, locus YKR026C, strain gcn3, active compounds read low 0.962 | S. cerevisiae deletion strains, locus YKR091W, strain srl3, active compounds read low 0.973 | S. cerevisiae deletion strains, locus YLL001W, strain dnm1, active compounds read low 0.944 | S. cerevisiae deletion strains, locus YLL026W, active compounds read low 0.967 | S. cerevisiae deletion strains, locus YLL041C, strain sdh2, active compounds read low 0.977 | S. cerevisiae deletion strains, locus YLR027C, strain aat2, active compounds read low 0.982 | S. cerevisiae deletion strains, locus YLR039C, strain RIC1, active compounds read low 1 | S. cerevisiae deletion strains, locus YLR058C, strain SHM2, active compounds read low 1.01 | S. cerevisiae deletion strains, locus YLR102C, strain apc9, active compounds read low 1.02 | S. cerevisiae deletion strains, locus YLR113W, strain HOG1, active compounds read low 0.967 | S. cerevisiae deletion strains, locus YLR221C, strain rsa3, active compounds read low 0.975 | S. cerevisiae deletion strains, locus YLR258W, strain gsy2, active compounds read low 0.968 | S. cerevisiae deletion strains, locus YLR262C, strain YPT6 (second series), active compounds read low 0.962 | S. cerevisiae deletion strains, locus YLR262C, strain YPT6, active compounds read low 0.992 | S. cerevisiae deletion strains, locus YLR268W, strain sec22, active compounds read low 1.01 | S. cerevisiae deletion strains, locus YLR320W, strain mms22, active compounds read low 0.959 | S. cerevisiae deletion strains, locus YLR330W, strain CHS5, active compounds read low 1.02 | S. cerevisiae deletion strains, locus YLR342W, strain FKS1 (second series), active compounds read low 0.989 | S. cerevisiae deletion strains, locus YLR342W, strain FKS1, active compounds read low 0.963 | S. cerevisiae deletion strains, locus YLR357W, strain rsc2, active compounds read low 0.935 | S. cerevisiae deletion strains, locus YLR370C, strain arc18, active compounds read low 0.957 | S. cerevisiae deletion strains, locus YLR371W, strain rom2, active compounds read low 1.03 | S. cerevisiae deletion strains, locus YLR384C, strain iki3, active compounds read low 0.959 | S. cerevisiae deletion strains, locus YLR418C, strain cdc73, active compounds read low 1.03 | S. cerevisiae deletion strains, locus YML016C, strain PPZ1, active compounds read low 1.01 | S. cerevisiae deletion strains, locus YML032C, strain rad52, active compounds read low 1.01 | S. cerevisiae deletion strains, locus YML120C, strain ndi1, active compounds read low 0.957 | S. cerevisiae deletion strains, locus YML124C, strain tub3, active compounds read low 1.02 | S. cerevisiae deletion strains, locus YMR058W, strain fet3, active compounds read low 0.955 | S. cerevisiae deletion strains, locus YMR078C, strain ctf18, active compounds read low 1.02 | S. cerevisiae deletion strains, locus YMR125W, strain sto1, active compounds read low 0.938 | S. cerevisiae deletion strains, locus YMR129W, active compounds read low 0.966 | S. cerevisiae deletion strains, locus YMR205C, strain PFK2, active compounds read low 0.942 | S. cerevisiae deletion strains, locus YMR223W, strain ubp8, active compounds read low 1.01 | S. cerevisiae deletion strains, locus YMR231W, strain pep5, active compounds read low 0.976 | S. cerevisiae deletion strains, locus YMR263W, strain SAP30, active compounds read low 1.01 | S. cerevisiae deletion strains, locus YMR307W, strain GAS1, active compounds read low 0.994 | S. cerevisiae deletion strains, locus YNL067W, strain RPL9B, active compounds read low 1.01 | S. cerevisiae deletion strains, locus YNL071W, strain lat1, active compounds read low 0.967 | S. cerevisiae deletion strains, locus YNL128W, strain TEP1, active compounds read low 1.02 | S. cerevisiae deletion strains, locus YNL153C, strain GIM3, active compounds read low 1.01 | S. cerevisiae deletion strains, locus YNL183C, strain NPR1, active compounds read low 0.936 | S. cerevisiae deletion strains, locus YNL209W, strain ssb2, active compounds read low 0.966 | S. cerevisiae deletion strains, locus YNL233W, strain BNI4, active compounds read low 0.999 | S. cerevisiae deletion strains, locus YNL248C, strain rpa49, active compounds read low 0.969 | S. cerevisiae deletion strains, locus YNL250W, strain rad50, active compounds read low 1.01 | S. cerevisiae deletion strains, locus YNL271C, strain bni1, active compounds read low 1.01 | S. cerevisiae deletion strains, locus YNL298W, strain CLA4, active compounds read low 1.03 | S. cerevisiae deletion strains, locus YNL307C, strain MCK1, active compounds read low 1.01 | S. cerevisiae deletion strains, locus YNL322C, strain KRE1 (second series), active compounds read low 0.982 | S. cerevisiae deletion strains, locus YNL322C, strain KRE1, active compounds read low 1.01 | S. cerevisiae deletion strains, locus YNR049C, strain mso1, active compounds read low 0.959 | S. cerevisiae deletion strains, locus YNR052C, strain pop2, active compounds read low 1.01 | S. cerevisiae deletion strains, locus YOL006C, strain TOP1, active compounds read low 0.997 | S. cerevisiae deletion strains, locus YOL012C, strain htz1 0.851 | S. cerevisiae deletion strains, locus YOL147C, strain pex11, active compounds read low 1.02 | S. cerevisiae deletion strains, locus YOR001W, strain rrp6, active compounds read low 0.983 | S. cerevisiae deletion strains, locus YOR061W, strain CKA2, active compounds read low 1.02 | S. cerevisiae deletion strains, locus YOR069W, strain VPS5, active compounds read low 1.01 | S. cerevisiae deletion strains, locus YOR070C, strain gyp1, active compounds read low 0.964 | S. cerevisiae deletion strains, locus YOR080W, strain dia2, active compounds read low 0.976 | S. cerevisiae deletion strains, locus YOR083W, strain WHI5, active compounds read low 0.996 | S. cerevisiae deletion strains, locus YOR106W, strain vam3, active compounds read low 0.963 | S. cerevisiae deletion strains, locus YOR136W, strain idh2, active compounds read low 1.02 | S. cerevisiae deletion strains, locus YOR144C, strain elg1, active compounds read low 1.01 | S. cerevisiae deletion strains, locus YOR184W, strain ser1, active compounds read low 1 | S. cerevisiae deletion strains, locus YOR231W, strain MKK1, active compounds read low 0.95 | S. cerevisiae deletion strains, locus YOR265W, strain rbl2, active compounds read low 0.969 | S. cerevisiae deletion strains, locus YOR270C, strain vph1, active compounds read low 0.902 | S. cerevisiae deletion strains, locus YOR290C, strain snf2, active compounds read low 0.923 | S. cerevisiae deletion strains, locus YOR316C, strain cot1, active compounds read low 1.01 | S. cerevisiae deletion strains, locus YPL051W, strain arl3, active compounds read low 0.984 | S. cerevisiae deletion strains, locus YPL055C, strain LGE1, active compounds read low 1.02 | S. cerevisiae deletion strains, locus YPL078C, strain atp4, active compounds read low 0.971 | S. cerevisiae deletion strains, locus YPL106C, strain sse1, active compounds read low 0.957 | S. cerevisiae deletion strains, locus YPL240C, strain hsp82, active compounds read low 0.978 | S. cerevisiae deletion strains, locus YPL241C, strain CIN2, active compounds read low 1 | S. cerevisiae deletion strains, locus YPL256C, strain CLN2, active compounds read low 0.921 | S. cerevisiae deletion strains, locus YPR119W, strain clb2, active compounds read low 1.01 | S. cerevisiae deletion strains, locus YPR141C, strain kar3, active compounds read low 1.01 | S. cerevisiae deletion strains, locus YPR163C, strain tif3, active compounds read low 1 | S. cerevisiae deletion strains, locus YPR167C, strain met16, active compounds read low 1.01 | S. cerevisiae deletion strains, strain wtn01, active compounds read low 1.02 | S. cerevisiae strains, strain wild type, active compounds read low 1.01
